Test results taken from PubChem BioAssay (NCI).
Compounds without any hit were thinned out: in the full panel of roughly 79,000, 15% have a hit. Activity calls are given as the source filed them. No stated cut-off is given here; in the data, active means growth inhibition above about 70%; inactive means the rest.

Legend:
[1] = NCI Yeast Anticancer Drug Screen. Data for the rad52 strain (AID 147);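 further: 0% = growth of vehicle-treated control cultures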; settings: S. cerevisiae rad52 mutant growth inhibition, hits give high values
Outline: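 Read-out: growth inhibition versus vehicle-treated controls. Cells were a DNA repair-deficient yeast strain treated with compounds.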

[2] = NCI Yeast Anticancer Drug Screen. Data for the wt1 strain (AID 149);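 further: 0% = growth of vehicle-treated wt1 cultures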; settings: S. cerevisiae wt1 strain (SPY 50644) growth inhibition, hits give high values
Outline: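 wt1 yeast, compound-treated; % growth inhibition vs vehicle control.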

[3] = NCI Yeast Anticancer Drug Screen. Data for the rad50EPP+ strain (AID 151);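 further: 0% = growth of vehicle-treated control cultures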; settings: S. cerevisiae rad50 mutant strain, hits give high values
Outline: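 Growth inhibition read against vehicle controls in rad50EPP+ yeast, a strain altered in DNA damage repair, after compound exposure.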

[4] = NCI Yeast Anticancer Drug Screen. Data for the mgt1 strain (AID 153); settings: S. cerevisiae mgt1 mutant growth inhibition, hits give high values
Outline: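 mgt1 yeast grown with test compound; read-out is growth inhibition versus vehicle-treated cultures.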

[5] = NCI Yeast Anticancer Drug Screen. Data for the rad50 strain (AID 155);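 further: 0% = growth of vehicle-only cultures of the same strain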; settings: S. cerevisiae rad50 strain growth inhibition, hits give high values
Outline: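 Genetically altered yeast (DNA repair pathway); compound treatment; growth inhibition vs vehicle ctrl.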

[6] = NCI Yeast Anticancer Drug Screen. Data for the mec2-1 strain (AID 157); settings: S. cerevisiae mec2-1 strain, hits give high values
Outline: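 Yeast mec2-1 mutant treated with compound. Readout: growth inhibition vs vehicle controls.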

[7] = NCI Yeast Anticancer Drug Screen. Data for the rad14 strain (AID 159);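 further: 0% = growth of vehicle-treated control cultures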; settings: S. cerevisiae rad14 strain growth inhibition, hits give high values
Outline: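 Test compounds were applied to a repair-deficient yeast strain. Its growth was then compared with that of cultures given vehicle alone, and inhibition was expressed relative to those controls.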

[8] = NCI Yeast Anticancer Drug Screen. Data for the sgs1 mgt1 strain (AID 161);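 further: 0% = growth of cultures given vehicle only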; settings: S. cerevisiae sgs1 mgt1 strain, hits give high values
Outline: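 Mutant yeast exposed to compound; growth scored against vehicle-only wells.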

[9] = NCI Yeast Anticancer Drug Screen. Data for the CLN2oe strain (AID 163);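 further: 0% = growth of vehicle-only control cultures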; settings: S. cerevisiae CLN2oe strain, hits give high values
Outline: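 Read-out: yeast growth inhibition, expressed relative to vehicle-only controls. The strain bears an engineered cell-cycle alteration.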

[10] = NCI Yeast Anticancer Drug Screen. Data for the cln2 rad14 strain (AID 165);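 further: 0% = growth equal to vehicle treated cultures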; settings: S. cerevisiae cln2 rad14 strain, hits give high values
Outline: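 cln2 rad14 yeast strain; compound exposure; growth inhibition read vs vehicle controls.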

[11] = NCI Yeast Anticancer Drug Screen. Data for the bub3 strain (AID 167); settings: S. cerevisiae bub3 mutant strain, hits give high values
Outline: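 Yeast carrying a defined mutation is treated with each compound, and growth is compared with that of vehicle-exposed cells to give inhibition.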

[12] = NCI Yeast Anticancer Drug Screen. Data for the wt2 strain (AID 169);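 further: 0% = growth of vehicle-treated yeast cultures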; settings: S. cerevisiae wt2 strain growth inhibition, hits give high values
Outline: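 Read-out: growth inhibition versus vehicle-treated control cultures after compound exposure of the yeast strain.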

[13] = NCI Yeast Anticancer Drug Screen. Data for the mlh1 strain (AID 171);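 further: 0% = growth of vehicle-treated control cultures of the same strain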; settings: S. cerevisiae mlh1 strain growth inhibition, hits give high values
Outline: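 Read-out: growth inhibition versus vehicle controls. Strain: engineered yeast with a defined DNA repair or cell cycle defect, compound-treated.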

[14] = NCI Yeast Anticancer Drug Screen. Data for the sgs1 strain (AID 173);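 further: 0% = growth of vehicle-only control cultures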; settings: S. cerevisiae sgs1 mutant, hits give high values
Outline: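 Read-out: yeast growth inhibition relative to vehicle controls, following compound exposure of a strain with a defined DNA repair/cell cycle alteration.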

[15] = NCI Yeast Anticancer Drug Screen. Data for the mlh1 rad18 strain (AID 175); settings: S. cerevisiae mlh1 rad18 strain growth inhibition, hits give high values
Outline: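 Yeast w/ defined DNA-repair lesions; compound exposure; growth vs vehicle controls → % inhibition.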

[16] = NCI Yeast Anticancer Drug Screen. Data for the rad18 strain (AID 177); settings: S. cerevisiae rad18 mutant growth inhibition, hits give high values
Outline: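 Readout: growth inhibition vs vehicle controls. Cells: genetically altered yeast strain, DNA repair defect.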

[17] = at 5.0 µM (retest, dose inferred, filed as 0.5)
[18] = at 50.0 µM (retest, dose inferred, filed as 5.0)

Measured: growth inhibition

Oc1ccc(C2(c3ccc(O)cc3)CCCC2)cc1
active: [1]; at 33.0 µM 98% | [1]; at 100.0 µM 98% | [2]; at 33.0 µM 98% | [2]; at 100.0 µM 98% | [4]; at 33.0 µM 97% | [4]; at 100.0 µM 98% | [5]; at 33.0 µM 98% | [5]; [18] 99% | [5]; at 50.0 µM 90.5% | [5]; at 100.0 µM 98% | [6]; at 33.0 µM 98% | [6]; [18] 99% | [6]; at 50.0 µM 93.2% | [6]; at 100.0 µM 98% | [7]; at 33.0 µM 98% | [7]; at 100.0 µM 98% | [8]; at 50.0 µM 92.1% | [9]; at 33.0 µM 99% | [9]; at 100.0 µM 98% | [10]; [18] 99% | [10]; at 50.0 µM 89.5% | [11]; at 33.0 µM 98% | [11]; [18] 98% | [11]; at 50.0 µM 92.1% | [11]; at 100.0 µM 98% | [12]; at 33.0 µM 98% | [12]; at 100.0 µM 98% | [13]; at 33.0 µM 98% | [13]; at 100.0 µM 98% | [14]; at 33.0 µM 98% | [14]; at 100.0 µM 98% | [15]; [18] 99% | [15]; at 50.0 µM 90% | [16]; at 33.0 µM 98% | [16]; at 100.0 µM 98%
inactive: [1]; at 1.2 µM -31% | [1]; at 3.7 µM -23% | [1]; at 11.0 µM 15% | [2]; at 1.2 µM -41% | [2]; at 3.7 µM -21% | [2]; at 11.0 µM 10% | [3]; at 1.2 µM -40% | [3]; at 3.7 µM -50% | [3]; at 11.0 µM -44% | [3]; at 33.0 µM -50% | [3]; at 100.0 µM -4% | [4]; at 1.2 µM -23% | [4]; at 3.7 µM -6% | [4]; at 11.0 µM 37% | [5]; at 1.2 µM 3% | [5]; at 3.7 µM 4% | [5]; [17] 16% | [5]; at 11.0 µM 34% | [6]; at 1.2 µM -26% | [6]; at 3.7 µM -16% | [6]; [17] 8% | [6]; at 11.0 µM 32% | [7]; at 1.2 µM 1% | [7]; at 3.7 µM -16% | [7]; at 11.0 µM 29% | [8]; [17] 9% | [8]; [18] 53% | [9]; at 1.2 µM -12% | [9]; at 3.7 µM 16% | [9]; at 11.0 µM 48% | [10]; [17] 44% | [11]; at 1.2 µM -24% | [11]; at 3.7 µM -22% | [11]; [17] 16% | [11]; at 11.0 µM 27% | [12]; at 1.2 µM -54% | [12]; at 3.7 µM -30% | [12]; at 11.0 µM -18% | [13]; at 1.2 µM -33% | [13]; at 3.7 µM -26% | [13]; at 11.0 µM 46% | [14]; at 1.2 µM -20% | [14]; at 3.7 µM -17% | [14]; at 11.0 µM 11% | [15]; [17] 35% | [16]; at 1.2 µM -11% | [16]; at 3.7 µM 7% | [16]; at 11.0 µM 60%
